Tb PYK inh: blocks Trypanosoma brucei pyruvate kinase. Potency, µM (series often up to 76.8 µM), for the others: at the highest dose activity, negative = inhibition, hits mostly inhibitors. Q57TT1. TbPYK enzyme, Kinase-Glo Plus ATP luminescence, 45 min. AID 624173. hit rate 0.12% among 410,000; also: nearly all actives have a fitted effect of over 50% in size
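Readout: single end-point luminescence (Kinase-Glo Plus, 10 min). Reaction conditions were TbPYK/substrate plus 130 uM ADP, 45 min at RT, pH 7.2 TEA buffer. No-enzyme wells served as controls, and data were normalized before concentration-response fitting.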
RE007 growth inh: less growth of the S. pombe RE007 Vpr strain | Potency, µM (doses to about 92.2 µM), without a hit: at the top dose activity change, negative = less growth, hits mostly inhibitors | hit rate 0.21% among 360,000 | S. pombe RE007 Vpr strain, BacTiter-Glo ATP luminescence, 24 h; active = well fitted falling curve with a large enough effect; inconclusive = small, poorly fitted or top-dose-only effect; inactive = no such curve, though single readings can be large or run the other way; also: nearly all actives have a fitted effect of over 50% in size
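Fission yeast strain RE007, carrying one chromosomally integrated HIV-1 vpr copy, was seeded at OD 0.01 in PMG+AL medium with 23 nL pinned compound. After 24 h at 30 °C and 99% humidity, viability was read by BacTiter-Glo luminescence.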
Vaccinia Venus: vaccinia inhibition (Venus reporter). hit rate 0.46% among 330,000. Vaccinia virus Venus reporter expression, fluorescence. AID 720580. Potency, µM (doses to about 36.5 µM), for the others: top-dose activity change, negative = inhibition, actives largely listed as inhibitors; calls by dose curve; tested in A549 cells; also: nearly all actives have a fitted effect of over 30% in size
AMA1 RON2 block: AMA1-RON2 (P. falciparum) interaction inhibition | AID 720542 | Potency, µM (top dose mostly 58.2 µM), without a hit: top-dose activity change, negative = inhibition, actives largely listed as inhibitors | AlphaScreen AMA1-biotinylated RON2 peptide binding | hit rate 0.2% among 360,000;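 also: 0% = vehicle wells and -100% = peptide control; nearly all actives have a fitted effect of over 45% in size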
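AMA1 (3D7) with his tag at 25 nM final met compounds first, then biotinylated RON2 peptide at 25 nM; detection used donor plus acceptor beads, 10 µg/mL apiece, read by AlphaScreen after 30 min at room temperature.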
Vaccinia mCherry: vaccinia inhibition (mCherry reporter). Vaccinia virus mCherry reporter infection, fluorescence. Potency, µM (top dose mostly 36.5 µM), for the others: at the highest dose activity change, negative = inhibition, actives largely listed as inhibitors. hit rate 0.63% among 310,000. AID 720579; calls by dose curve; tested in A549 cells; also: nearly all actives have a fitted effect of over 35% in size
LmPK inh: blocks Leishmania mexicana pyruvate kinase activity; Q27686; purified LmPK, Kinase-Glo ATP luminescence, 1 h; Potency, µM (series often up to 57.5 µM), without a hit: at the highest dose activity change, negative = inhibition, most hits filed as inhibitors; hit rate 0.37% among 290,000; AID 1721
Target sequence (Q27686 whole entry, looked up): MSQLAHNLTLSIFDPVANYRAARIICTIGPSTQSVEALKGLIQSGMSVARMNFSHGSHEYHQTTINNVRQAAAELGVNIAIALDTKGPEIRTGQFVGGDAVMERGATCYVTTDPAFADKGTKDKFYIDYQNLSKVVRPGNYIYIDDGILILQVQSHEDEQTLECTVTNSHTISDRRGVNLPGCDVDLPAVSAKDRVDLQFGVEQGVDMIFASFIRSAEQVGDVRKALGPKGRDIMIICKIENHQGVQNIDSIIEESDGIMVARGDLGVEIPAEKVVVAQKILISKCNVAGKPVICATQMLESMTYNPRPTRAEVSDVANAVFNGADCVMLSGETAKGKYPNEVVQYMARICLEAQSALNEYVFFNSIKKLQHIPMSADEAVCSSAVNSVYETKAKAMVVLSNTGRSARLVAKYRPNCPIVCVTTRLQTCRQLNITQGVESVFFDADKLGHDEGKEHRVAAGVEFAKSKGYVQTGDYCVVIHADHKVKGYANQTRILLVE
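Kinase-Glo luminescence read after 1 h RT reaction of 0.1 nM LmPK with 0.5 mM PEP and 0.1 mM ADP. Activity scaled between uninhibited and enzyme-free controls.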
Starred values were filed as active, the others as inactive; i = inactive; ? = inconclusive; . = not tested or not shown; ! = not confirmed by another sample; [ ] = another dose, or the depositor's remark. Only some compounds are listed: those with a hit (about 1.3% of all), similar ones and a draw of the others. Unless noted, calls follow the shape of the dose curve; as a rule, active = well fitted curve in the direction sought with a large enough effect; inconclusive = small, poorly fitted or top-dose-only effect, or another doubt; inactive = no such curve, though single readings can be large; an effect the other way counts as inactive or inconclusive. Unless noted, % is scaled to controls: 0 for no effect and ±100 for the full control effect; potency is read from the fitted curve at half-maximal effect.

SMILES	Tb PYK inh	RE007 growth inh	Vaccinia Venus	AMA1 RON2 block	Vaccinia mCherry	LmPK inh
CCOC(=O)c1c(C)[nH]c2cc(Br)c(O)cc12	1%	4%	.	10%	.	3%
NC(=S)N=Nc1c(O)n(Cc2ccccc2)c2ccccc12	10%	-9%	0.32µM*	45%	?	0%
S=C(N/N=C/c1ccc2ncccc2c1)Nc1ccccc1	-5%	8%	11µM*	74%	7.9µM*	-5%
COc1cc(-c2oc3cc(O)ccc3c(=O)c2O)ccc1O	.	.	0%	.	?	.
COc1cc(=O)n2c(c1C(=O)NCc1ccco1)CCN(Cc1c(F)cccc1F)CC2	.	.	-15%	.	i	.
CCOC(=O)CCC(=O)OC1C(OC2C(C)C(OC3CC(C)(OC)C(O)C(C)O3)C(C)C(=O)OC(CC)C(C)(O)C(O)C(C)C(=O)C(C)CC2(C)O)OC(C)CC1N(C)C (centres undefined)	2%	.	.	.	.	.
CCN(CC)S(=O)(=O)c1ccc2oc(SCC(=O)NC3CC3)nc2c1	-10%	0%	?	4%	18µM*	-3%
Cn1ccc2c(N3CCCCCC3)cc3c(c21)C1CCC3O1 (centres undefined)	-11%	-29%	22%	32µM*	61%	.
CN(Cc1ccc(N(C)C)cc1)C(=O)c1cc2ccccc2o1	-4%	0%	-8%	14µM*	-7%	0%
CC(C)=CCCC1(C)C=Cc2c(O)c3c(c(CC=C(C)C)c2O1)OC12C(=CC4CC1C(C)(C)OC2(C/C=C(/C)C(=O)O)C4O)C3=O (centres undefined)	.	.	11µM*	.	13µM*	.
COC(=O)c1sc(NC(=O)c2ccc(C)o2)nc1C	-16%	-20%	-26%	-4%	-15%	?
O=C(c1ccc2c3n(nc2c1)-c1ccc(Cl)cc1CO3)N1CCCCC1	-19%	-16%	-18%	-2%	-28%	25µM*
CCN(Cc1ccncc1)Cc1ccc2c(c1)CN(C(=O)c1cccc3c(C)c(C)[nH]c13)CCO2	.	.	6%	.	-3%	.
COc1cc(/C=C(/C)[N+](=O)[O-])ccc1OCc1ccccc1Cl	-18%	-18%	11µM*	?	?	1%
NC(=O)C1CCN(C2CC(=O)N(c3ccc(F)c(Cl)c3)C2=O)CC1 (centres undefined)	1%	10µM*	-8%	-9%	-11%	-6%
Cc1ccc(C(=O)N/C(=C\c2ccco2)C(=O)NCCCn2ccnc2)cc1C	2%	-16%	-4%	17µM*	i	7%
CN(CC(=O)N1CCOCC1)Cc1c(Cl)cccc1NC(=O)c1ccccc1	-5%	.	.	.	.	.
O=C(CCCN1CCOCC1)c1ccc2c(c1)OCCO2	2%	1%	-18%	-2%	-16%	-4%
O=C(O)c1cc(-c2ccco2)nc2ccc(Br)cc12	18µM*!	-30%	0%	?	-11%	3%
Cc1sc2ncnc(N/N=C/c3ccccc3O)c2c1C	3%	-50%	?	2%	3.5µM*	1%
CNC(CC(=O)c1ccc([N+](=O)[O-])cc1)C(Cl)(Cl)Cl (centres undefined)	13µM*	13µM*	-3%	-11%	-16%	-11%
C=C1C(=O)C23C(O)C1CCC2C12CCCC(C)(COC(C)=O)C1C(O)C3(O)OC2 (centres undefined)	?	-16%	4µM*	2%	2.5µM*	.
CC(=O)OC(C)(C)/C=C/C(=O)C(C)(O)C1[C@H](O)C[C@@]2(C)C3CC=C4C(CC[C@@H](O)C4(C)C)[C@]3(CO)C(=O)C[C@]12C (some centres undefined)	-3%	1%	35µM*	9%	7.1µM*	-8%
NC(=S)N/N=C/c1ccccc1OCCSc1ccc(Cl)cc1	-7%	8%	0.32µM*	36%	0.089µM*	4%
COc1ccc(-n2c(C)cc(/C=N/Nc3nnc(C)n3N)c2C)cc1	0%	-2%	?	-9%	11µM*	0%
SMILES	Tb PYK inh	RE007 growth inh	Vaccinia Venus	AMA1 RON2 block	Vaccinia mCherry	LmPK inh
Cc1sc(N/N=C/C=C/c2ccccc2)nc1-c1ccccc1	-12%	-10%	?	52%	3.5µM*	-2%
CCOc1ccc(C(=O)CCN2CCCCCC2)cc1	-20%	16µM*	-16%	12%	.	-6%
Cc1oc(-c2cccc(NC(=O)c3ccccn3)c2)nc1CNC(=O)c1cc(F)c(F)cc1F	.	.	-2%	.	-18%	.
CC(=O)C(Cl)C(=O)Nc1ccccc1 (centres undefined)	?	9%	-26%	-2%	-12%	4%
CCOc1ccc(N2C(=O)CC(Sc3nnnn3-c3ccccc3)C2=O)cc1 (centres undefined)	-28%	32µM*	6%	-4%	-2%	8%
C/C(=N\Nc1nc(C)cc(-c2ccccc2)n1)c1ccc(F)cc1	-6%	2%	.	48%	.	-1%
COCc1c(C(=O)N2CCN(C(C)C)CC2)cnn1-c1nccc(-c2cc(C)sc2C)n1	.	.	-4%	.	-9%	.
Cc1ccnc2ccc3ccccc3c12	.	.	-31%	.	-12%	.
C#CCOCCOCCOCCNc1nc(N2CCN(C(=O)CCCCCCCCCCNC(=O)[C@H]([C@@H](C)CC)n3cc(CCCCN=C(N)N)nn3)CC2)nc(N2CCN(C(=O)CCCCCCCCCCNC(=O)[C@@H]([C@H](C)O)n3cc(C)nn3)CC2)n1	1%	12%	?	?	?	.
COc1ccccc1/C=C/C(=O)c1c2c(c(C)[nH]c1=O)CCCC2	-17%	9%	11µM*	5%	?	0%
Cc1cccc(-n2ncc3c(N4CCN(c5ccccc5)CC4)ncnc32)c1	-4%[15.4 µM]	.	-7%	.	-10%	.

High-throughput results deposited in PubChem by National Center for Advancing Translational Sciences (NCATS).
